Measurements taken from PubChem BioAssay (EPA / NIEHS).
Several values for one entry are separate records, joined by “and”; a condition that tells them apart may be missing. Identical values can stand only once. Some compounds were tested as several samples or in several runs, with calls that do not always agree. Activity calls are given as the source filed them. How the source made its calls: active means hit-call score of the fitted dose curve at least 0.9, where 1 is the maximum; inactive means score below 0.9.

Columns and labels:
Settings in all cases: mRNA level, 48 h; actives raise or lower the signal
[1] = read-out: Cytochrome P450 (CYP1A2), CYP1A2 (gene 1544); assay: LTEA_HepaRG_CYP1A2: Life Technologies and Expression Analysis (LTEA) Assay for Cytochrome P450 (CYP1A2) using HepaRG (AID 2283479)
Procedure, shortened: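 HepaRG, 48 h exposure, top 100 uM, half-log 8-pt, 0.5% DMSO vehicle, duplicates. Readout: TaqMan qRT-PCR of CYP1A2 mRNA, housekeeping-normalized (ACTB/GAPDH/POLR2A). Gain/loss fit relative to DMSO baseline.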

[2] = read-out: cysteine-aspartic acid protease (CASP8), CASP8 (gene 841); assay: LTEA_HepaRG_CASP8: Life Technologies and Expression Analysis (LTEA) Assay for cysteine-aspartic acid protease (CASP8) using HepaRG (AID 2283480)
Procedure, shortened: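 CASP8 transcript measured by TaqMan qRT-PCR with ACTB/GAPDH/POLR2A normalization, after 48 h chemical exposure of HepaRG cells in serum-free induction medium. Eight concentrations, top 100 uM, half-log steps, 0.5% DMSO vehicle; fits in both directions versus DMSO.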

[3] = read-out: Cytochrome P450 (CYP2B6), CYP2B6 (gene 1555); assay: LTEA_HepaRG_CYP2B6: Life Technologies and Expression Analysis (LTEA) Assay for Cytochrome P450 (CYP2B6) using HepaRG (AID 2283481)
Procedure, shortened: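 Read-out is CYP2B6 mRNA by TaqMan qRT-PCR, normalized to three housekeeping genes and fitted bidirectionally against 0.5% DMSO baseline. Human HepaRG cells received test chemicals for 48 h, top concentration 100 uM, half-log dilutions.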

[4] = read-out: Cytochrome P450 2C19 (Homo sapiens) (UniProt P33261); assay: LTEA_HepaRG_CYP2C19: Life Technologies and Expression Analysis (LTEA) Assay for CYP2C19 using HepaRG (AID 2283482)
Procedure, shortened: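 HepaRG, 48 h chemical exposure, 8-pt half-log series from 100 uM in 0.5% DMSO, duplicates. Readout: CYP2C19 mRNA by TaqMan qRT-PCR, housekeeping-normalized. Bidirectional fit vs DMSO baseline; phenobarbital 1mM as induction control.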

[5] = read-out: CYP2C8 (gene 1558); assay: LTEA_HepaRG_CYP2C8: Life Technologies and Expression Analysis (LTEA) Assay for CYP2C8 using HepaRG (AID 2283483)
Procedure, shortened: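 CYP2C8 expression measured by TaqMan qRT-PCR and normalized to three housekeeping genes. HepaRG cultures were treated for 48 h with an eight-point half-log series topping at 100 uM, vehicle 0.5% DMSO, duplicates; fitted both directions against DMSO.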

[6] = read-out: CYP2E1 (gene 1571); assay: LTEA_HepaRG_CYP2E1: Life Technologies and Expression Analysis (LTEA) Assay for CYP2E1 using HepaRG (AID 2283485)
Procedure, shortened: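 CYP2E1 transcript was measured by TaqMan qRT-PCR in human HepaRG cultures after 48 h chemical exposure (top 100 uM, half-log steps, 0.5% DMSO vehicle). Housekeeping-gene normalization; gain or loss fitted relative to DMSO baseline.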

[7] = read-out: CYP4A11 (gene 1579); assay: LTEA_HepaRG_CYP4A11: Life Technologies and Expression Analysis (LTEA) Assay for CYP4A11 using HepaRG (AID 2283486)
Procedure, shortened: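 CYP4A11 transcript levels were quantified by TaqMan qRT-PCR after HepaRG human liver cells were treated for 48 hours with test chemicals (top 100 uM, half-log dilutions, 0.5% DMSO). Gain or loss of signal was fitted relative to DMSO.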

[8] = read-out: Cytochrome P450 3A4 (Homo sapiens) (UniProt P08684); assay: LTEA_HepaRG_CYP3A4: Life Technologies and Expression Analysis (LTEA) Assay for CYP3A4 using HepaRG (AID 2283487)
Procedure, shortened: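 In a human hepatic line (HepaRG), duplicate wells were treated 48 h with up to 100 uM chemical in half-log dilutions. Endpoint: CYP3A4 mRNA induction or loss relative to 0.5% DMSO vehicle, by qRT-PCR.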

[9] = read-out: DNA damage-inducible transcript 3 (DDIT3), DDIT3 (gene 1649); assay: LTEA_HepaRG_DDIT3: Life Technologies and Expression Analysis (LTEA) Assay for DNA damage-inducible transcript 3 (DDIT3) using HepaRG (AID 2283488)
Procedure, shortened: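 qRT-PCR readout (Fluidigm TaqMan), housekeeping-normalized to ACTB, GAPDH, POLR2A. HepaRG cells, 48 h exposure, 8-point half-log series from 100 uM in 0.5% DMSO, duplicates. Gain or loss of signal fitted against DMSO baseline.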

[10] = read-out: CYP2C9 (gene 1559); assay: LTEA_HepaRG_CYP2C9: Life Technologies and Expression Analysis (LTEA) Assay for CYP2C9 using HepaRG (AID 2283484)
Procedure, shortened: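 CYP2C9 transcript level, quantified by TaqMan qRT-PCR against three housekeeping genes, was fitted bidirectionally relative to 0.5% DMSO. HepaRG cultures were treated 48 h, in duplicate, at eight half-log concentrations topping at 100 uM.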

Measured: AC50

Cytochrome P450 2C19 (Homo sapiens), sequence (P33261 whole entry, looked up): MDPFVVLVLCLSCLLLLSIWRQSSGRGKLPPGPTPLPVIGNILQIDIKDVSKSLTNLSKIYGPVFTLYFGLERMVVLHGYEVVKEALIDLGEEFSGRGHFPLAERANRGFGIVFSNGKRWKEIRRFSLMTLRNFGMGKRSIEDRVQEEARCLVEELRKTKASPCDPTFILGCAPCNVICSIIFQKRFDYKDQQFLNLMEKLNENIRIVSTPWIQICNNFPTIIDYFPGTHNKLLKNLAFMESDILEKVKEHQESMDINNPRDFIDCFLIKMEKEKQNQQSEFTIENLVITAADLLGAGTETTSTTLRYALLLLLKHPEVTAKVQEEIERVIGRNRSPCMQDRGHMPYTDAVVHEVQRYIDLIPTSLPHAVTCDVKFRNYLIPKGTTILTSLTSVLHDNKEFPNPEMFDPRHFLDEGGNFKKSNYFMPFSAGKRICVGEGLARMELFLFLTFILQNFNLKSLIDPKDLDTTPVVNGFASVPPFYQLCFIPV
Cytochrome P450 3A4 (Homo sapiens), sequence (P08684 whole entry, looked up): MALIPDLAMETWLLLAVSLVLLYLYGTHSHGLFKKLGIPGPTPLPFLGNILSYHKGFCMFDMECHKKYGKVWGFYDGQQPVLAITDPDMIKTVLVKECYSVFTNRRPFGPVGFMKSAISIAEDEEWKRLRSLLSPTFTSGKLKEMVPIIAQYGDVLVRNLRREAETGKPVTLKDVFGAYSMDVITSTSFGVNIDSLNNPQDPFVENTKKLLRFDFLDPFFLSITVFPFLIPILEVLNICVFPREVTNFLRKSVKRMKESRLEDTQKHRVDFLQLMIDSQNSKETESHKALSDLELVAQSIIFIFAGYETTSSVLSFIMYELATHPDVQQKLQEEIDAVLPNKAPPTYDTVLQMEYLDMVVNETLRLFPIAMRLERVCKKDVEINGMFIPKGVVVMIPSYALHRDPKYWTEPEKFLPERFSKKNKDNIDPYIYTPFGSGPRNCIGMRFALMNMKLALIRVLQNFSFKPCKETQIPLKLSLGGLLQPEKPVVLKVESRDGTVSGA

CC/C(=C(\c1ccccc1)c1ccc(OCCN(C)C)cc1)c1ccccc1
active: [1] 11.9 µM | [2] 72.5 µM and 77.4 µM | [6] 17 µM and 23.7 µM | [7] 19.7 µM and 22.4 µM | [9] 64.7 µM and 72.2 µM
inactive: [1] | [3] | [4] | [5] | [8]

C=C(C)C(N)=O
inactive: all assays above

O=C(c1ccc(OCCN2CCCCC2)cc1)c1c(-c2ccc(O)cc2)sc2cc(O)ccc12
active: [2] 73.3 µM | [3] 80.5 µM | [10] 50 µM | [6] 69.1 µM | [9] 83.3 µM
inactive: [1] | [5] | [7]

COC(=O)c1ccc(C(=O)OC)cc1
inactive: all assays above

C#C[C@]1(O)CC[C@H]2[C@@H]3CCc4cc(O)ccc4[C@H]3CC[C@@]21C
active: [3] 4.05 µM | [4] 50 µM | [5] 50 µM
inactive: all other assays above

C[C@]12CC[C@@H]3c4ccc(O)cc4CC[C@H]3[C@@H]1CC[C@@H]2O
inactive: [2] | [10] | [9]
active: [1] 79.5 µM | [3] 1.73 µM | [4] 5.7 µM | [5] 4.16 µM | [6] 50 µM | [7] 76.9 µM | [8] 4.95 µM

CCCCOCCOCCO
inactive: all assays above
